Data reported in PubChem BioAssay (EPA / NIEHS).
Calls of active or inactive are those of the source. Rule for the calls: active = hit-call score of the fitted dose curve at least 0.9, where 1 is the maximum; inactive = score below 0.9.

Key:
[1] = ATG_CRE_CIS: Attagene CIS-FACTORIAL HepG2 Assay for human cAMP Responsive Element (CRE) binding protein 3 (AID 2282926); settings: HepG2 CRE cis-reporter, Attagene multiplexed mRNA; actives raise or lower the signal
How it was run: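 Multiplexed transcription-unit reporters transfected into HepG2; 24 h dosing; RT-PCR/capillary electrophoresis fluorescence read-out; bidirectional fit vs DMSO.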

[2] = biological target: CCAAT/enhancer-binding protein beta (Homo sapiens) (UniProt P17676); assay: ATG_C_EBP_CIS: Attagene CIS-FACTORIAL HepG2 Assay for human CCAAT/Enhancer Binding Protein (C/EBP) beta (AID 2282927); settings: HepG2 Attagene cis-factorial transcription factor reporter; actives raise or lower the signal
How it was run: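 Endogenous C/EBPb-driven reporter transcripts measured in transfected human HepG2 cells at 24 h via RT-PCR and capillary electrophoresis of labelled fragments. Activity fitted in both directions relative to DMSO baseline.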

[3] = ATG_CMV_CIS: Attagene CIS-FACTORIAL HepG2 Assay for human CMV (Internal Marker) (AID 2282928); settings: HepG2 CMV promoter reporter, transcription factor profiling; actives raise or lower the signal;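 note: endpoint acts as a background internal control marker rather than a target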
How it was run: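 Endogenous transcription factor activity read in HepG2 via transfected cis-promoter reporter units. After 24 h dosing, reporter mRNA measured by RT-PCR/capillary electrophoresis; gain or loss of signal fit relative to DMSO.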

[4] = ATG_DR4_LXR_CIS: Attagene CIS-FACTORIAL HepG2 Assay for human Liver X Receptor (LXR), DR4 submotif (AID 2282929); settings: HepG2 Attagene DR4 cis-reporter, mRNA transcription; actives raise or lower the signal
How it was run: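 DR4 cis-reporter in HepG2, 24 h exposure. Detection: RT-PCR, 6-FAM labelling, CE fragment analysis. Endpoint fitted bidirectionally, DMSO = baseline.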

[5] = biological target: Aryl hydrocarbon receptor (Homo sapiens) (UniProt P35869); assay: ATG_Ahr_CIS: Attagene CIS-FACTORIAL HepG2 Assay for human Aryl Hydrocarbon Receptor (Ahr) (AID 2282930); settings: HepG2 AhR cis-factorial reporter transcription; actives raise or lower the signal
How it was run: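 Reporter mRNA levels, quantified by RT-PCR and fluorescent capillary electrophoresis, reflect endogenous AhR transcriptional activity in HepG2 cells carrying transfected cis-promoter reporter constructs. Readout at 24 h post-dose; gain or loss fitted against DMSO baseline.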

[6] = ATG_AP_1_CIS: Attagene CIS-FACTORIAL HepG2 Assay for human Activator Protein 1 (AP-1) (AID 2282931); settings: HepG2 Attagene cis-factorial AP-1 reporter mRNA; actives raise or lower the signal
How it was run: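 Cis-regulated reporter units transiently expressed in HepG2 report endogenous transcription-factor activity. Signal: reporter mRNA at 24 h, via RT-PCR and fluorescent capillary electrophoresis. Endpoint derived by bidirectional fitting, DMSO as negative control.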

[7] = ATG_AP_2_CIS: Attagene CIS-FACTORIAL HepG2 Assay for human Activator Protein 2 (AP-2) (AID 2282932); settings: HepG2 AP-2 cis-reporter, Attagene transcription factor profiling; actives raise or lower the signal
How it was run: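 HepG2, transient MRTU transfection, cis-regulated reporters; 24 h compound exposure; RNA isolated, RT-PCR, 6-FAM labelling, HpaI digest, CE fluorescence. DMSO = negative control/baseline, bidirectional fit.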

[8] = ATG_BRE_CIS: Attagene CIS-FACTORIAL HepG2 Assay for human Bone Morphogenetic Protein (BMP) Response Element (BRE) (AID 2282933); settings: HepG2 BMP response element reporter, Attagene transcription factor profiling; actives raise or lower the signal
How it was run: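 Endogenous transcription factor activity read in transiently transfected HepG2 cells after 24 h chemical exposure. Bidirectional curve fitting against DMSO; readout is reporter transcript level by RT-PCR with capillary electrophoresis of labelled products.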

[9] = biological target: Transcription factor E2F1 (Homo sapiens) (UniProt Q01094); assay: ATG_E2F_CIS: Attagene CIS-FACTORIAL HepG2 Assay for human E2F Transcription Factor 1 (AID 2282935); settings: HepG2 Attagene cis-reporter, E2F reporter RNA transcripts; actives raise or lower the signal
How it was run: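 Cis-element reporter mRNA induction in transiently transfected HepG2, 24 h exposure. Activity fitted in both directions relative to DMSO negative control.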

[10] = ATG_M_61_CIS: Attagene CIS-FACTORIAL HepG2 Assay for M61 Transcription Factor (Internal Marker) (AID 2282937); settings: HepG2 Attagene CIS-FACTORIAL M61 internal marker reporter; actives raise or lower the signal
How it was run: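 Background-control endpoint: HepG2 cells with cis-regulated reporter constructs, 24 h exposure, reporter mRNA detected via fluorescent primer extension and capillary electrophoresis; values from bidirectional fitting with DMSO baseline.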

[11] = ATG_EGR_CIS: Attagene CIS-FACTORIAL HepG2 Assay for human Early Growth Response 1 (EGR1) (AID 2282938); settings: HepG2 Attagene CIS-FACTORIAL EGR reporter mRNA; actives raise or lower the signal
How it was run: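 Endpoint derived by bidirectional fitting versus DMSO vehicle. Method: cis-promoter reporter units transfected into HepG2, 24 h dosing, RNA isolation, RT-PCR with 6-FAM primer extension and HpaI digestion, then capillary electrophoresis fluorescence detection.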

[12] = ATG_M_19_CIS: Attagene CIS-FACTORIAL HepG2 Assay for M19 Transcription Factor (Internal Marker) (AID 2282939); settings: HepG2 Attagene CIS-FACTORIAL M19 internal marker reporter; actives raise or lower the signal
How it was run: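 Internal marker readout, fitted in both directions against DMSO, from HepG2 cells carrying transfected cis-element reporter constructs; RT-PCR and capillary electrophoresis of reporter mRNA after 24 h exposure.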

[13] = ATG_ERE_CIS: Attagene CIS-FACTORIAL HepG2 Assay for Estrogen Response Element (ERE) (AID 2282940); settings: HepG2 ERE cis-reporter, Attagene RNA transcript; actives raise or lower the signal
How it was run: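 After 24 h compound treatment, RNA from transfected HepG2 cells was reverse-transcribed, reporter cDNA PCR-amplified, FAM-labelled, HpaI-cut and resolved by capillary electrophoresis. ERE-driven cis reporter transcripts reflect endogenous factors; gain or loss scored against DMSO.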

[14] = ATG_Ets_CIS: Attagene CIS-FACTORIAL HepG2 Assay for human Erythroblast Transformation Specific (ETS) (AID 2282941); settings: HepG2 ETS cis-reporter transcription, actives raise or lower the signal
How it was run: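 Steps: transfect HepG2 with multiple reporter units; treat compound 24 h; isolate RNA, DNase-treat, reverse-transcribe; PCR-amplify, label with 6-FAM, digest with HpaI; separate by capillary electrophoresis. Activity fitted both directions versus DMSO.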

[15] = biological target: Hepatocyte nuclear factor 3-beta (Homo sapiens) (UniProt Q9Y261); assay: ATG_FoxA2_CIS: Attagene CIS-FACTORIAL HepG2 Assay for human Forkhead box A2 (FOXA2) (AID 2282942); settings: HepG2 cis-reporter transcription factor activity, 24 h; actives raise or lower the signal
How it was run: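 Measured: reporter mRNA induction or loss in HepG2 transiently carrying multiple cis-regulated reporter units, 24 h after dosing. Quantified by RT-PCR plus capillary electrophoresis, normalised to DMSO.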

[16] = ATG_FoxO_CIS: Attagene CIS-FACTORIAL HepG2 Assay for human Forkhead box O (FoxO) (AID 2282943); settings: HepG2 Attagene cis-reporter, FoxO element, mRNA; actives raise or lower the signal
How it was run: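 Endogenous transcription factor activity read from multiplexed cis-promoter reporter transcripts in transiently transfected HepG2, 24 h after dosing. Reporter RNA measured via RT-PCR plus capillary electrophoresis of FAM-labeled products; gain or loss relative to DMSO.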

[17] = ATG_GATA_CIS: Attagene CIS-FACTORIAL HepG2 Assay for human GATA Binding Protein (AID 2282944); settings: HepG2 GATA cis-element reporter, Attagene multiplex mRNA; actives raise or lower the signal
How it was run: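 Reporter transcripts from a GATA cis-regulated unit, among multiplexed reporters in transfected HepG2 cells, were measured by RT-PCR with capillary electrophoresis after 24 h dosing. Induction or loss scored relative to DMSO.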

[18] = ATG_E_Box_CIS: Attagene CIS-FACTORIAL HepG2 Assay for human Enhancer Box (E-box) (AID 2282936); settings: HepG2 E-box cis-reporter transcription, actives raise or lower the signal
How it was run: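 Cells: HepG2 (human liver), transient MRTU transfection. Exposure 24 h. RNA → oligo(dT) RT → PCR → 6-FAM label → HpaI → CE. Activity fitted both directions relative to DMSO.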

[19] = biological target: Retinoic acid receptor alpha (Homo sapiens) (UniProt P10276); assay: ATG_DR5_RAR_CIS: Attagene CIS-FACTORIAL HepG2 Assay for human Retinoic Acid Receptor Alpha (RARE), DR5 submotif (AID 2282934); settings: HepG2 Attagene cis-factorial RARE DR5 reporter, mRNA; actives raise or lower the signal
How it was run: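 Reporter transcripts from a DR5-regulated unit, measured via RT-PCR plus capillary electrophoresis, reflect endogenous RAR activity in transiently transfected human HepG2 liver cells. Exposure lasted 24 h; gain or loss of signal scored against DMSO.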

Measured: AC50

Sequence of Aryl hydrocarbon receptor (Homo sapiens) (P35869 whole entry, looked up): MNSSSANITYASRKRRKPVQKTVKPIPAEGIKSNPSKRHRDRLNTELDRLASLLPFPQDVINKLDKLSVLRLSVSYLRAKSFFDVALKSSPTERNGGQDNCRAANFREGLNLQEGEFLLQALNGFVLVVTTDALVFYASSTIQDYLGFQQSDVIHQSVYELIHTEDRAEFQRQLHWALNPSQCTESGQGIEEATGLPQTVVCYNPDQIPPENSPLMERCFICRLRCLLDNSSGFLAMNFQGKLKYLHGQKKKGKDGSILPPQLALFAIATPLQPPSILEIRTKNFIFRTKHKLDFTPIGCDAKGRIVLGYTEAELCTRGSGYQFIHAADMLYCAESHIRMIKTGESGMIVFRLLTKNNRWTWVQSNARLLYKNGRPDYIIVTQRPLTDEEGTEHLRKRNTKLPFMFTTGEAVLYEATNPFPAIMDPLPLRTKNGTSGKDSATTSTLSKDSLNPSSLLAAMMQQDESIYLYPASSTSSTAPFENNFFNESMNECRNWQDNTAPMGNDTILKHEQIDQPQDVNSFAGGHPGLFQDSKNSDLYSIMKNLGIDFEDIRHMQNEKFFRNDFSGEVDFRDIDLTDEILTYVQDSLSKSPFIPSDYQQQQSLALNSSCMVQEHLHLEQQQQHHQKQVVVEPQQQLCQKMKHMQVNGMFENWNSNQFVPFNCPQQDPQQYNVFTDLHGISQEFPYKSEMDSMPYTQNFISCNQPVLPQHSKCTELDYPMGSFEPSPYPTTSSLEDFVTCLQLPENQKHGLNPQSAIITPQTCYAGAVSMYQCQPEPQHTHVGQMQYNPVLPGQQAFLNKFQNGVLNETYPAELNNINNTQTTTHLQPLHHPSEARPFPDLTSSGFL
Sequence of Transcription factor E2F1 (Homo sapiens) (Q01094 whole entry, looked up): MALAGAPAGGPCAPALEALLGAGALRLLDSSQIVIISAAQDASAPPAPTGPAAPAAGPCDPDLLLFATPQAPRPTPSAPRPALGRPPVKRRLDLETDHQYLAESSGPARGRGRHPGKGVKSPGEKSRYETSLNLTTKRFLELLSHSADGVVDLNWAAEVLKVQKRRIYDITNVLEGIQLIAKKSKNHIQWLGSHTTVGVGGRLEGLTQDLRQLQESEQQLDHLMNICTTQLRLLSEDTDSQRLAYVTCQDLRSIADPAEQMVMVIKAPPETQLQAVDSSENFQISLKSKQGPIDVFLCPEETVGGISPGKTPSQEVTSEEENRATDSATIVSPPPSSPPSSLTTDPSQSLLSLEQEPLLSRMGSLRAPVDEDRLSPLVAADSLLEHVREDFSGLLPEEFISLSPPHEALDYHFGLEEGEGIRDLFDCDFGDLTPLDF
Sequence of Retinoic acid receptor alpha (Homo sapiens) (P10276 whole entry, looked up): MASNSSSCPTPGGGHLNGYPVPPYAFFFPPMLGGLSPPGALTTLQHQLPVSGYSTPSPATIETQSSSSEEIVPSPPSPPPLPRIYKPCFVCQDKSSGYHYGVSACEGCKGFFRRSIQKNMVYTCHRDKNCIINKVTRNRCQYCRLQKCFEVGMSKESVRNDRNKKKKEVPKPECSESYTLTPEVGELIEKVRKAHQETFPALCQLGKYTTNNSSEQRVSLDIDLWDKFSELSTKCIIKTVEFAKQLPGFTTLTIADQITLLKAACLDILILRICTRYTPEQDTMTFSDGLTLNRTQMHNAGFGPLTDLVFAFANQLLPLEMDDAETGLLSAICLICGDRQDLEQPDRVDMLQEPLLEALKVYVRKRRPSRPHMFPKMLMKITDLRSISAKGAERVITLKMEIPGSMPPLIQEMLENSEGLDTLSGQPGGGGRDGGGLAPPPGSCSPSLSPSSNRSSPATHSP
Sequence of CCAAT/enhancer-binding protein beta (Homo sapiens) (P17676 whole entry, looked up, the tested form may be a part): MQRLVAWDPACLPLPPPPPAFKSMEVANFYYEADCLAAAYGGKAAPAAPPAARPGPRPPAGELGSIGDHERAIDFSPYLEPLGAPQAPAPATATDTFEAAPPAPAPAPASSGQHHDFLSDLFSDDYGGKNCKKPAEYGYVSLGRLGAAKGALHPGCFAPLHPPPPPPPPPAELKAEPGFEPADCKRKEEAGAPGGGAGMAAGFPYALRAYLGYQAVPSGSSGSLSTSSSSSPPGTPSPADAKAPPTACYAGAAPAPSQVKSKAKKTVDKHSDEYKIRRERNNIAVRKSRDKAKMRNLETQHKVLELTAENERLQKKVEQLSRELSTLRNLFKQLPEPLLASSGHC
Sequence of Hepatocyte nuclear factor 3-beta (Homo sapiens) (Q9Y261 whole entry, looked up): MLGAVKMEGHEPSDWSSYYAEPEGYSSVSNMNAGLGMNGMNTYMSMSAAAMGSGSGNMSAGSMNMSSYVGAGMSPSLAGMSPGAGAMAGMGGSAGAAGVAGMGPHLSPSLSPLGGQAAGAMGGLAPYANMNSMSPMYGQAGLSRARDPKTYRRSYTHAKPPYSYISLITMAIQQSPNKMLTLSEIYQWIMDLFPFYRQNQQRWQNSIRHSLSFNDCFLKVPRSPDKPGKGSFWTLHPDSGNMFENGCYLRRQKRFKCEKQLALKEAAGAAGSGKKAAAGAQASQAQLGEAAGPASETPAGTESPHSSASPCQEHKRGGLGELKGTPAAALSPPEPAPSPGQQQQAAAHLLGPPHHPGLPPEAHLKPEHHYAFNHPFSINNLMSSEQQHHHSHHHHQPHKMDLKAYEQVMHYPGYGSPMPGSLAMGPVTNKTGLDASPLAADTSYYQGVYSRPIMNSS

CCOc1ccc(NC(C)=O)cc1
not listed: [18] | [19]
inactive: all other assays above

NC(=O)c1c(Cl)cccc1Cl
active: [5] 55.4 µM
not listed: [10] | [17] | [19]
inactive: all other assays above

CCOC(=O)COC(=O)c1ccccc1C(=O)OCC
not listed: [17] | [18] | [19]
inactive: all other assays above

C=C/C(C)=C/C/C=C(\C)CCC=C(C)C
active: [6] 125 µM | [13] 56.8 µM
not listed: [14] | [19]
inactive: all other assays above

CN(C)C
not listed: [13] | [14] | [19]
inactive: all other assays above

CCCc1ccc(N)cc1
not listed: [10] | [14] | [19]
inactive: all other assays above

CC(C)=CCCC(C)=CC(=O)O
not listed: [10] | [18] | [19]
inactive: all other assays above

C=C(C)C(=O)OCCN(C)C
not listed: [8]
inactive: all other assays above

CCCCCCCCCCCCN1CCOCC1
active: [3] 44.8 µM | [4] 60.5 µM | [6] 51.8 µM | [8] 47.7 µM
not listed: [10] | [14] | [18] | [19]
inactive: all other assays above

CCCCC(CC)COCCO (configuration not stated)
active: [5] 19.8 µM
not listed: [13] | [18] | [19]
inactive: all other assays above

CC(=O)c1cccnc1
not listed: [18] | [19]
inactive: all other assays above

C=C(C)C(N)=O
not listed: [8]
inactive: all other assays above

OC[C@@H](O)[C@H](O)[C@@H](O)[C@@H](O)CO
active: [13] 30.1 µM
not listed: [8]
inactive: all other assays above

N#CCCNCCC#N
not listed: [10] | [17] | [19]
inactive: all other assays above

CC=CC(=O)C1=C(C)C=CCC1(C)C
not listed: [10] | [17] | [19]
inactive: all other assays above

CC(C)CCCC(C)(C)O
not listed: [13] | [19]
inactive: all other assays above

CCC(C)(C)c1cc(O)c(C(C)(C)CC)cc1O
active: [1] 5.39 µM | [2] 19.8 µM | [3] 54.3 µM | [4] 26.7 µM | [11] 14.1 µM | [16] 10.1 µM | [17] 27.2 µM
not listed: [13] | [19]
inactive: all other assays above
